# Sfp PPTase inh: Sfp phosphopantetheinyl transferase inhibition; Q9F4F7; Biochemical Sfp PPTase activity, qHTS; Potency, µM, inactives show largest response in the series, negative = inhibition, usual class: inhibitors; actives 3.5% (n = 310,000); AID 1490;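 also: the enzyme is Sfp with the accession as filed and its product quenches rhodamine fluorescence; 0% = enzyme reaction without inhibitor and -100% = no enzyme wells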
#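 With Hepes-Na pH 7.6 buffer containing 10 mM MgCl2, Sfp (15 nM) modified BHQ-2-YbbR (12.5 uM) using rhodamine-CoA (5 uM). Two reads 30 minutes apart at 525/598 nm yielded each well's rate.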
# JMJD2A Tudor inh: JMJD2A Tudor domain (human) inhibition; Potency, µM (top dose mostly 114 µM), for the others: at the top dose activity change, negative = inhibition, hits mostly inhibitors; AlphaScreen JMJD2A-Tudor / H3K4me3 peptide binding; O75164; actives 4.4% (n = 390,000); also: % is scaled to controls: 0 for no effect and ±100 for the full control effect; nearly all actives have a fitted effect of over 50% in size
# G9a inh: G9a (human) methyltransferase inhibition | Q96KQ7 | G9a H3K9 monomethylation, AlphaScreen, 2 h | Potency, µM (highest dose often 102 µM), for inactives: at the top dose activity, negative = inhibition, actives largely listed as inhibitors | actives 8.8% (n = 350,000); also: % is scaled to controls: 0 for no effect and ±100 for the full control effect; nearly all actives have a fitted effect of over 75% in size
#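 Step 1: enzyme (final 20 nM) with compound, 15 min RT. Step 2: substrate peptide 500 nM and SAM 20 uM, 2 h RT. Step 3: anti-H3K9me1 antibody and AlphaScreen beads, 10 min, then plate read.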
# L3MBTL1 block: blocks human L3MBTL1. actives 0.66% (n = 230,000). Q9Y468. Potency, µM (top dose mostly 57.1 µM), for inactives: at the highest dose activity, negative = inhibition, usual class: inhibitors. AlphaScreen L3MBTL1–H3K9me1 peptide binding. AID 485360; also: % is scaled to controls: 0 for no effect and ±100 for the full control effect; nearly all actives have a fitted effect of over 60% in size
# Target sequence (Q9Y468 whole entry, looked up): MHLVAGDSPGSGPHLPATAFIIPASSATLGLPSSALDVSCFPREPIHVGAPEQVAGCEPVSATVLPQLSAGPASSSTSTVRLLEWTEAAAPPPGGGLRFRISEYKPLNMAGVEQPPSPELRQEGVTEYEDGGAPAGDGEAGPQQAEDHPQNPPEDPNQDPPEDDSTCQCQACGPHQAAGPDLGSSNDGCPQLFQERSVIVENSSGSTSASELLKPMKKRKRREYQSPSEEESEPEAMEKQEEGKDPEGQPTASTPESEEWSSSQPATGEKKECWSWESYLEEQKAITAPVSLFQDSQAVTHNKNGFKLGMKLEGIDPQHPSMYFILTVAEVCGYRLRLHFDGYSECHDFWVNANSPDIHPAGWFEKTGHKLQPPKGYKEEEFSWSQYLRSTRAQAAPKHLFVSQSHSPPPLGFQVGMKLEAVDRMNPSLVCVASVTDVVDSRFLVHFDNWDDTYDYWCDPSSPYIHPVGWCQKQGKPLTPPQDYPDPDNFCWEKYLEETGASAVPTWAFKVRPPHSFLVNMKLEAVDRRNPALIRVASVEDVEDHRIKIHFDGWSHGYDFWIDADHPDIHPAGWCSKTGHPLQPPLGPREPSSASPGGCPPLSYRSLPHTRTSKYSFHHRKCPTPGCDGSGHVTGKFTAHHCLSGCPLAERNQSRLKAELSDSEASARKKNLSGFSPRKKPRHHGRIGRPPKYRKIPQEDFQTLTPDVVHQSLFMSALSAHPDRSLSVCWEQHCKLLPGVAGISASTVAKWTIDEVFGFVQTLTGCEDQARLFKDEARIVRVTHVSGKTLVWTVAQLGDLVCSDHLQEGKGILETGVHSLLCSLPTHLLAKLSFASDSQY
#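 L3MBTL1 (50 nM) pre-complexed 30 min with biotinylated H3(1-15)K9me1 peptide (75 nM), then compounds added for 30 min at room temperature; AlphaScreen streptavidin donor/nickel chelate acceptor beads (10 ug/mL final) read after 30 min dark incubation.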
# BAZ2B block: inhibitors of human BAZ2B bromodomain; Q9UIF8; AlphaScreen BAZ2B-H3K14Ac peptide displacement; Potency, µM (titrated, usually from 114 µM), for the others: top-dose activity change, negative = inhibition, hits mostly inhibitors; actives 4.4% (n = 360,000); AID 504333; also: % is scaled to controls: 0 for no effect and ±100 for the full control effect; nearly all actives have a fitted effect of over 60% in size
#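 Multi-concentration screen (max 110 uM) measuring displacement of acetylated histone H3 peptide from BAZ2B by AlphaScreen, using 50 nM protein, 50 nM peptide and 10 ug/mL streptavidin donor plus Ni-chelate acceptor beads.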
# HP1b chromo inh: HP1-beta chromodomain-methylated histone interaction inhibition; P83916; AlphaScreen HP1-beta / biotin-H3K9me3 peptide binding; Potency, µM (doses to about 114 µM), inactives show at the highest dose activity change, negative = inhibition, actives largely listed as inhibitors; actives 0.56% (n = 390,000); also: nearly all actives have a fitted effect of over 70% in size
#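 AlphaScreen: HP1-beta (50 nM) preformed 30 min with biotin-H3(1-18)K9me3 peptide (50 nM) in PBS pH 7.4, 0.01% Tween-20. Compound added for 30 min at RT, then streptavidin donor/nickel chelate acceptor beads (10 ug/mL) for 30 min.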
# Starred values were filed as active, the others as inactive; ? = inconclusive; . = no result shown; [ ] = another dose, or the depositor's remark. Hits are enriched below; roughly 12% of the tested compounds scored in any of these assays. Calls follow the shape of the dose curve; as a rule, active = well fitted curve in the direction sought with a large enough effect; inconclusive = small, poorly fitted or top-dose-only effect, or another doubt; inactive = no such curve, though single readings can be large; an effect the other way counts as inactive or inconclusive. Potency is read from the fitted curve at half-maximal effect.
SMILES,Sfp PPTase inh,JMJD2A Tudor inh,G9a inh,L3MBTL1 block,BAZ2B block,HP1b chromo inh
CC1CCCCN1Cc1c(O)ccc2c(=O)c(-c3ccc(Br)cc3)coc12 (stereo not drawn),8%,-7%,-6%,.,-13%,23%
Cc1ncc(CCl)c2c1OC(C)(C)OC2,45µM*,?,?,14%,50µM*,49%
COc1cc(CNc2nc3ccccc3n2C)cc(OC)c1OC,6%,-9%,18%[59 µM],3%,4%,10%
O=[N+]([O-])c1cccc(/C=N/Nc2nc(NCc3ccccc3)nc(N3CCOCC3)n2)c1O,-19%,20µM*,?,-16%,-24%,-7%
O=C(O)c1cc2ccc3ccccc3c2[nH]1,?,-12%,?,.,-10%,24%
CCc1cccc(-n2c(C)nc3c(cnn3-c3ccc(C)c(C)c3)c2=O)c1,.,0%,-2%[59 µM],.,.,32%
O=C(COC(=O)c1cc(S(=O)(=O)N2CCc3ccccc3C2)ccc1Cl)NCc1ccco1,45µM*,79µM*,40µM*,.,?,?
CCOC(=O)C1CCN(C(=S)Nc2ccc(S(N)(=O)=O)cc2)CC1,45µM*,?,10µM*,-8%,-3%,?
COC(=O)/C(=N/Nc1ccc(C)cc1)N1CCCc2ccccc21,-15%,?,45µM*,-12%,?,-6%
Cc1cc(C(=O)CSc2nc3ccccc3c(=O)[nH]2)c(C)n1C,-28%,-29%,?,.,-36%,19%
CN(Cc1ccco1)c1ncnc2ccc(-c3ccccc3Cl)cc12,?,?,-36%[12.7 µM],-12%,-30%,21%
CC(C)c1nc(NCc2ccccc2)c(C#N)c2c1CCCC2,9%,6%[11.4 µM],25%,8%,-3%,16%
COc1ccc(OCc2n(CC(=O)OC3CC(C)CCC3C(C)C)c3ccccc3[n+]2C)cc1 (stereo not drawn),35µM*,?,?,.,-26%,42%
Cc1onc(-c2c(Cl)cccc2Cl)c1C(=O)NC(=S)Nc1sc2c(c1C(N)=O)CCC(C)C2 (stereo not drawn),-8%,?,45µM*,3%,1%,-6%
COc1ccc(OC)c(-c2cc(C(=O)N3CCN(c4ncccn4)CC3)c3ccccc3n2)c1,9%,-4%,?,-5%,3%,11%
N#CC1=C2SCCN2C(=O)C(C#N)C12CCCCC2 (stereo not drawn),5%,-25%,22µM*,-1%,-38%,19%
c1ccc(-c2c(-c3ccccc3)n(Cc3ccco3)c3ncnc(NCCCn4ccnc4)c23)cc1,63µM*,45µM*,?,.,32µM*,?
COc1ccc(CNCC(=O)Nc2cccc(S(N)(=O)=O)c2)cc1,?,0.71µM*,-142%[59 µM],27%,56µM*,7%
CCc1ccc(C(=O)c2cn(CC(=O)Nc3cc(OC)ccc3OC)c3ccc(Cl)cc3c2=O)cc1,.,-5%,11%[59 µM],.,-3%,37%
CCC(C(=O)Nc1ccc(C(C)=O)cc1)n1c(C)c2cnn(-c3ccccc3)c(=O)c2c1C (stereo not drawn),.,-32%,7%[59 µM],.,-29%,28%
CCC1=C(OC(=O)N(CC)CC)N2C(=O)OC(=NCCOC)[C@]2(C)[C@H]2C1=CC[C@H]1C(=O)N(C)C(=O)[C@H]12,12%,.,.,.,.,.
O=c1c2cccnc2n(Cc2ccc(Cl)cc2)c(=O)n1Cc1ccc(F)cc1,.,2%,8%[59 µM],.,-2%,47%
CN(CC(=O)Nc1ccc(Cl)cc1)CC(=O)Nc1cccc(Br)c1,12%,-6%,45µM*,.,1%,35%
Cc1c(Cl)cccc1NC(=O)CN1C(=O)COc2ccc(S(=O)(=O)N3CCOCC3)cc21,.,-20%,-1%[59 µM],.,-13%,21%
CCCCc1nc2ccccc2n2c(-c3ccc(C)cc3)c3c(=O)n(C)c(=O)n(C)c3c12,.,25%,20%[59 µM],.,15%[57.1 µM],53%
SMILES,Sfp PPTase inh,JMJD2A Tudor inh,G9a inh,L3MBTL1 block,BAZ2B block,HP1b chromo inh
COc1ccc(Cc2nnc(NC(=O)c3c(-c4ccccc4)noc3C)s2)cc1,11%,-26%,?,.,?,30%
CCCN(CCC)C(=O)Cn1c(=O)n(-c2ccc(CC)cc2)c(=O)c2c3c(sc21)CCC3,.,-12%,6%[59 µM],.,13%,24%
CC(C)C[C@H](NC(=O)[C@H](C)NC(=O)CNC(=O)[C@H](CCCCN)NC(=O)[C@H](CCCN=C(N)N)NC(=O)[C@H](C)NC(=O)[C@H](Cc1ccccc1)NC(=O)[C@@H](N)CCCN=C(N)N)C(=O)N[C@@H](CCCN=C(N)N)C(=O)N[C@@H](CCC(N)=O)C(=O)N[C@@H](CCCCN)C(=O)N[C@@H](CC(N)=O)C(=O)N[C@H](C(N)=O)C(C)C,-12%,.,.,.,.,.
CCCN(CCC)CCNC(=O)c1sc2nc3n(c(=O)c2c1C)CCCCC3,.,20%,13%[59 µM],.,2%,66%
COc1ccc(N=C(NN)c2ccc3ccccc3n2)cc1,-79%,-26%,8.9µM*,-5%,?,-12%
Cc1[nH]c2ccccc2c1/C=C/c1cc[n+](C)cc1,-12%,-12%,14%[12.7 µM],3%,56µM*,13%
Cn1ncc2c(N3CCN(c4ccccc4Cl)CC3)ncnc21,.,-13%,-1%[59 µM],.,-9%,19%
CCOc1ccccc1NC(=S)N1CCN(c2ccc(O)cc2)CC1,-19%,?,35µM*,.,-14%,-11%
COCCn1c(=S)[nH]c2cc(C(=O)N3CCc4ccccc43)ccc2c1=O,-6%,-31%,?,-9%,6%,19%
CCc1c(C)sc(NC(=O)C2CCCO2)c1C#N (stereo not drawn),22µM*,-25%[57.1 µM],8.9µM*,-2%,-2%,?
COc1ccc(N2CC(C(=O)Nc3nnc(SCc4ccccn4)s3)CC2=O)cc1 (stereo not drawn),-14%,-15%,50µM*,5%,-6%,22%
O=C(CN1CCCCC1)Nc1ccccc1NC(=O)CN1CCCCC1,1%,16%[57.1 µM],-39%,5%,5%,19%
COc1ccc(C(=O)N2CCN(c3nc4c(C)c(Cl)ccc4s3)CC2)c(OC)c1,.,-34%,-5%[59 µM],.,-22%,-2%
